Laboratory results taken from PubChem BioAssay (NCI).
Compounds without any hit were thinned out: in the full panel of roughly 83,000, 20% have a hit.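 Testing used 96-well plates and a 48-hour single-concentration exposure. Example: -40 means 40% of the starting cells died.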 Unmarked numbers belong to inactive results. Active and inactive are the calls of the source. Rule for the calls: active = growth percent below 10; inactive = the rest.

How the values were obtained:
Test in all cases: NCI-60 one-dose screen, 48 h (100 = growth as untreated, 0 = no growth, -100 = all killed)
Conditions in all cases: 10 µM unless noted
[1] = tested on: DU-145 prostate
[2] = tested on: K-562 leukemia
[3] = tested on: MALME-3M melanoma
[4] = tested on: MDA-MB-231 breast
[5] = tested on: RXF 393 renal
[6] = tested on: SF-268 CNS
[7] = tested on: SF-295 CNS
[8] = tested on: SF-539 CNS
[9] = tested on: UACC-257 melanoma
[10] = tested on: HCT-15 colon
[11] = tested on: HT29 colon
[12] = tested on: SNB-75 CNS
[13] = tested on: SNB-19 CNS
[14] = tested on: U251 CNS
[15] = tested on: PC-3 prostate
[16] = tested on: SK-MEL-5 melanoma
[17] = tested on: UACC-62 melanoma
[18] = tested on: LOX IMVI melanoma
[19] = tested on: SK-MEL-28 melanoma
[20] = tested on: M14 melanoma

Row | Structure (SMILES) | growth [1] | growth [2] | growth [3] | growth [4] | growth [5] | growth [6] | growth [7] | growth [8] | growth [9] | growth [10] | growth [11] | growth [12] | growth [13] | growth [14] | growth [15] | growth [16] | growth [17] | growth [18] | growth [19] | growth [20] [%]
1 | COc1ccc(-c2cc(-c3ccccc3)nc(NCCNc3ccnc4cc(Cl)ccc34)n2)cc1 | -73.8% (active) | -47.1% (active) | -77.1% (active) | -89.8% (active) | -87% (active) | -40.1% (active) | -75.4% (active) | -81.7% (active) | -78.8% (active) | -81% (active) | -48.8% (active) | -68.3% (active) | -83.7% (active) | -84.3% (active) | -81.8% (active) | -97.6% (active) | -89.9% (active) | -79% (active) | -92.8% (active) | 
2 | COC(=O)C(=Cc1ccccc1[N+](=O)[O-])C(=O)OC | -45.6% (active) | -12% (active) | 25.2% | 48% | -29.1% (active) | 0.377% (active) | 97.1% | 58.1% | 57.1% | 19.8% | 21.3% | 33.5% | 88.9% | 23.7% | 40.4% | 49.1% | 19.6% | 10.7% | 36.4% | 
3 | COCc1nc2ccccc2[nH]1 | 113% | 99% | 98.7% | 100% | 117% | 108% | 95.1% | 92.8% | 104% | 97.7% | 104% | 95.8% | 101% | 98.3% | 104% | 99.5% | 99.1% | 99.3% | 98.8% | 
4 | Nc1cccc2c1C(=O)c1cccc(NC(=O)c3ccccc3)c1C2=O | 6.99% (active) | 13.3% | -17% (active) | 38.4% | -10.7% (active) | 51.5% | -30.3% (active) | -2.57% (active) | 56.2% | 28.6% | 2.96% (active) | 6% (active) | 45.3% | 22.9% | 32.5% | 12.3% | 48.4% | 8.96% (active) | 44.6% | 
5 | Clc1ccc(/C=N/Nc2nc3ccccc3s2)c(Cl)c1 | 97.9% | 91% | 79.6% |  | 114% | 85.4% | 97.5% | 100% | 93.5% | 85% | 84.1% | 84.3% | 103% | 76.3% | 79.5% | 98.4% | 103% | 84.7% | 114% | 121
6 | C=C(CC(=O)OC)C(C)=O | 107% | 106% | 128% | 94.8% | 112% | 106% | 106% | 120% | 118% | 117% | 119% | 110% | 103% | 116% | 109% | 107% | 95.4% | 110% | 118% | 
7 | C#C[C@]1(O)CC[C@H]2[C@@H]3CC=C4c5nc(Nc6ccc(OC)cc6OC)sc5CC[C@]4(C)[C@H]3CC[C@@]21C | 39% | 6.12% (active) | -21.8% (active) | 1.72% (active) | -60% (active) | 4.95% (active) | -66.3% (active) | -59.5% (active) | -20.3% (active) | -39.1% (active) | -12.8% (active) | -53.6% (active) | 31.2% | -2.51% (active) | -3.17% (active) | -92.2% (active) | -36.8% (active) | -78.3% (active) | -49.1% (active) | 
8 | CC1(C)CC[C@]2(C(=O)O)CC[C@]3(C)C(=CC[C@@H]4[C@@]5(C)C/C(=C/c6cccnc6)[C@H](O)C(C)(C)[C@@H]5CC[C@]43C)[C@@H]2C1 | 5.35% [100 µM] (active) | 9.27% [100 µM] (active) | -30.1% [100 µM] (active) | -24.3% [100 µM] (active) | -37.4% [100 µM] (active) | 22.4% [100 µM] | -7.25% [100 µM] (active) | -26.8% [100 µM] (active) | -8.97% [100 µM] (active) | -5.12% [100 µM] (active) | -79.4% [100 µM] (active) | 19.5% [100 µM] | 16.6% [100 µM] | -8.69% [100 µM] (active) | 4.87% [100 µM] (active) | -77.1% [100 µM] (active) | -56% [100 µM] (active) | -87.1% [100 µM] (active) | -35.3% [100 µM] (active) | 
9 | CCOC(=O)C1=C(C(=O)c2ccc(Br)cc2)C(c2ccc(Br)cc2)NC(=S)N1 (stereo not given) | 113% | 106% | 107% | 109% | 109% | 98.6% | 102% | 99.5% | 109% | 99% | 104% | 93.1% | 100% | 95.8% | 98.1% | 103% | 94.8% | 94% | 105% | 
10 | CNC(=O)c1cc(Oc2ccc3nc(NC(=O)c4ccc5ncccc5c4)sc3c2)ccn1 | 105% | 93.7% | 80.5% | 98.6% | 109% | 97.4% | 86.9% | 107% | 93.1% | 91.1% | 69.9% | 86.5% | 95.1% | 93.6% | 93.2% | 86.4% | 94.9% | 99.6% | 101% | 
11 | C[n+]1cccc(NC(=O)c2ccc3ccc4ccc(C(=O)Nc5ccc[n+](C)c5)nc4c3n2)c1 | 9.79% (active) | 35.8% | 81.4% | 33.2% | 33% | 53.3% | 5.59% (active) | 37.7% | 94.4% | 61.2% | 34.2% | 12.8% | 14.3% | 13% | 55.3% | 1.98% (active) | -54.4% (active) | 64.5% | 31.2% | 
12 | Cc1cc2c(C(C)C)c(O)c(O)c(C=NCc3ccoc3)c2c(O)c1-c1c(C)cc2c(C(C)C)c(O)c(O)c(C=NCc3ccco3)c2c1O | 49.1% | 9.26% (active) | 66.4% | 31.8% | 58.7% | 34.9% | 22% | 60.2% | 80.9% | 19.5% | 31.2% | 64.9% | 19.8% | 25.6% | 29.7% | 91.7% | 67.9% | 37% | 70.3% | 
13 | O=c1[nH]c(CN2CCN(c3cccc(Cl)c3)CC2)nc2cc(Cl)ccc12 | 101% | 97.9% | 108% | 104% | 90.3% | 99.3% | 100% | 94.2% | 59.9% | 94.4% | 106% | 80.5% | 91.3% | 94.6% | 90.6% | 99.4% | 93.8% | 92.5% | 102% | 
14 | O=C(NNc1ccc(-c2ccccc2)nn1)c1ccc(F)cc1 | 88.9% | 98.5% | 109% | 94.5% | 82.1% | 88.8% | 95.3% | 93.4% | 108% | 89% | 96.1% | 79.9% | 86.5% | 95.2% | 105% | 95.3% | 95.3% | 98.9% | 110% | 
15 | O=C1Nc2ccccc2/C1=C/C(=O)c1ccc(N2CCCC2)cc1 | 12.3% | 14.3% | 39.3% | 47.2% | 20.6% | 21.9% | 68.8% | 4.58% (active) | 78.1% | 23.1% | -9.76% (active) | 23.3% | 57.2% | 4.98% (active) | 38.2% | 65.2% | 34.5% | -17% (active) | 76.5% | 
